Inconclusive results are not listed. Calls of active or inactive are those of the source. The calls were made as follows: active = hit-call score of the fitted dose curve at least 0.9, where 1 is the maximum; inconclusive = response in the unintended direction; inactive = score below 0.9.

Read-out in the assay: xenobiotic metabolism (CYP1A2), CYP1A2 (gene 1544)
As to the kind of experiment: CLD_CYP1A2_48hr: CellzDirect (CLD) Gene Expression Assay for xenobiotic metabolism (CYP1A2) at 48 hours (AID 2283703). On the procedure:
CLD_48hr is a cell-based, multiplexed-readout assay that uses hepatocyte, a human liver primary cell, with measurements taken at 48 hours after chemical dosing in a 96-well plate.CLD_CYP1A2_48hr is one of 16 assay component(s) measured or calculated from the CLD_48hr assay. It is designed to make measurements of mRNA induction, a form of inducible reporter, as detected with chemiluminescence signals by Quantitative Nuclease Protection Assay (qNPA) technology.Data from the assay component CLD_CYP1A2_48hr was analyzed at the endpoint, CLD_CYP1A2_48hr, in the positive analysis fitting direction relative to DMSO as the negative control and baseline of activity. Using a type of inducible reporter, gain-of-signal activity can be used to understand changes in the reporter gene as they relate to the gene CYP1A2. Furthermore, this assay endpoint can be referred to as a primary readout. To generalize the intended target to other relatable targets, this assay endpoint is annotated to the cyp intended target family, where subfamily is xenobiotic metabolism.
Human hepatocyte cultures were treated daily for two consecutive days with fresh dosing solutions containing appropriate concentrations of the 320 ToxCast chemicals (chemical identities were blinded to CellzDirect and other ToxCast collaborators), vehicle control (0.2% DMSO), and positive control inducers as summarized in Table 1. Due to the large number of treatment groups and chemicals examined, the ToxCast chemicals were divided into two groups (spanning two independent cultures of hepatocytes from separate donor preparations (Hu778: ToxCast plates 1 and 2; Hu776: ToxCast plates 3 and 4). Each preparation of human hepatocyte cultures was treated with respective vehicle control, medium only control, set of six positive controls/reference chemicals for the five hepatic receptor pathways, and a subset of eight of the ToxCast chemicals (indoxacarb, pyrithiobac-sodium, norflurazon, cyhalofop-butyl, methomyl, thiram, acetochlor, and propiconazole). These replicate data, coupled with internal replicates designed within the blinded ToxCast chemical library, provided additional data to evaluate interindividual differences between hepatocyte preparations and their potential impact on chemical profiles.Cell morphology and integrity were evaluated using phase-contrast microscopy as an indicator of hepatocyte cell health (Tyson & Green, 1987). Cultures for each treatment group (i.e., media, vehicle [0.2% DMSO], positive control inducers [multiple concentrations], and the ToxCast chemicals [multiple concentrations]) were observed and cell morphology was assessed relative to vehicle control cultures at each harvest time point (0, 6, 24, or 48 h). […] Images were evaluated at the conclusion of the study to assess changes in cell integrity and account for the effects of chemical exposure on uncharacteristic changes in concentration-dependent gene expression profiles. The results from these determinations of apparent cytotoxicity were annotated (yes/no) alongside the corresponding qNPA data for reference.At the conclusion of each treatment period, hepatocyte cultures (96-well) were washed with 1 volume of HBSS, lysed by addition of 25 ul ArrayPlate lysis buffer (HTG, Tucson, AZ), and 70 ul/well of Denaturation Oil, denatured by incubation at 95C for 10 min, and frozen at approximately -70C until analysis by nuclease protection assay (qNPA) (Roberts et al., 2007). For qNPA analysis, cell lysates were thawed at 50C for approximately 30 min, qNPA probes were added, and samples were incubated at 95C for 10 min to begin the detection process by denaturing the target RNA, dissociating the duplexes and secondary structure hybridization. At the conclusion of the hybridization period, S1 nuclease reagent was added to each sample to digest all nonprotected nucleotides at 50C for 60-90 min. […]
`Cc1cc(C)nc(Nc2ccccc2)n1`: the AC50 was 7.9 µM (active). As for `COC(=O)NS(=O)(=O)c1ccc(N)cc1`, the compound was called inactive.

Regarding `CC(C)Oc1cccc(NC(=O)c2ccccc2C(F)(F)F)c1`, the AC50 was 7.17 µM (active). `N#CN=C1SCCN1Cc1ccc(Cl)nc1`: the compound was called inactive. Take `Cc1nc(N(C)C)nc(OC(=O)N(C)C)c1C`: the AC50 was 3.27 µM (active).

Consider `COP(=O)(OC)O/C(C)=C/C(=O)N(C)C`, for which the call was inactive. Regarding `CCOc1nc(F)cc2nc(S(=O)(=O)Nc3c(Cl)cccc3Cl)nn12`, the compound was called inactive. Same read-out and setting: then `Cc1cnc(C2=NC(C)(C(C)C)C(=O)N2)c(C(=O)O)c1` (stereo not given), with “inactive”. For `C=C(C)CN(CC)c1c([N+](=O)[O-])cc(C(F)(F)F)cc1[N+](=O)[O-]`, the result was inactive. For `Nc1c(Cl)c(F)nc(OCC(=O)O)c1Cl`, the outcome was inactive. Turning to `Cc1c(COC(=O)[C@@H]2[C@H](/C=C(\Cl)C(F)(F)F)C2(C)C)cccc1-c1ccccc1`, the compound was called inactive. With `COc1ccc(-c2ccccc2)cc1NNC(=O)OC(C)C`, the AC50 was 0.127 µM (active). Regarding `CCOc1nc(C(Cl)(Cl)Cl)ns1`, the AC50 is 5.52 µM (active). Consider `CC(C)Nc1nc(Cl)nc(NC(C)C)n1`, for which the AC50 was 2.76 µM (active). Regarding `COCc1cnc(C2=NC(C)(C(C)C)C(=O)N2)c(C(=O)O)c1` (stereo not given), the call was inactive.

Consider `COC(=O)c1c(C(F)F)nc(C(F)(F)F)c(C2=NCCS2)c1CC(C)C`, for which the AC50 was 1.66 µM (active). Regarding `CC1(C)C(C=C(Cl)Cl)C1C(=O)OC(C#N)c1cccc(Oc2ccccc2)c1` (stereo not given), the AC50 was 14.6 µM (active). In the case of `CNC(=O)Oc1cccc2ccccc12`, the AC50 was 3.23 µM (active). For `Nc1c(Cl)c(Cl)nc(C(=O)O)c1Cl`, the AC50 is 5.16 µM (active). `CC(C)(C)C(=O)C(Oc1ccc(Cl)cc1)n1cncn1` (stereo not given): the AC50 was 12.9 µM (active). For `Cc1ccc(N=CN(C)C=Nc2ccc(C)cc2C)c(C)c1`, the AC50 is 0.673 µM (active). `COP(=S)(OC)SCn1nnc2ccccc2c1=O`: the AC50 is 0.409 µM (active). As for `Nc1cnn(-c2ccccc2)c(=O)c1Cl`, the AC50 is 4.24 µM (active).

For `O=c1n(Cl)c(=O)n(Cl)c(=O)n1Cl`, the outcome was inactive. Take `CCN(CC)C(=O)C(C)Oc1cccc2ccccc12` (stereo not given): the AC50 is 5.76 µM (active). Regarding `COc1cc(OC)nc(NC(=O)NS(=O)(=O)c2ncccc2OCC(F)(F)F)n1`, the compound was classed as inactive. On to `CCCCC(C#N)(Cn1cncn1)c1ccc(Cl)cc1` (stereo not given), for which the AC50 is 11.7 µM (active). Regarding `O=P(O)(O)CCCl`, the result was inactive. The same measure, in the same setting: then `CC(C)=CC1C(C(=O)OCc2coc(Cc3ccccc3)c2)C1(C)C` (stereo not given), with “inactive”. For the compound `CCOP(=S)(OCC)Oc1nc(Cl)n(C(C)C)n1`, the AC50 is 5.78 µM (active). For `CCN(CC)c1nc(C)cc(OP(=S)(OC)OC)n1`, the AC50 is 7.6 µM (active). Same read-out and setting: the figure for `CCCN(CC)CC1COC2(CCC(C(C)(C)C)CC2)O1` (stereo not given) is 0.199 µM (active). Turning to `CNC(=O)N(C)c1nnc(C(C)(C)C)s1`, the compound was classed as inactive.

For the compound `CO/N=C(/C1=NOCCO1)c1ccccc1Oc1ncnc(Oc2ccccc2Cl)c1F`, the outcome was inactive. The same measure, in the same setting: the entry for `COc1cc(Cl)c(OC)cc1Cl` is “inactive”; for `O=C(O)c1c(Cl)ccc2cc(Cl)cnc12` it is “inactive”.

`CCNP(=S)(OC)O/C(C)=C/C(=O)OC(C)C` (stereo not given): the AC50 was 1.99 µM (active). As for `CC(C)N1C(=O)c2ccccc2NS1(=O)=O`, the call was inactive.

Regarding `CS(=O)(=O)c1ccc(C(=O)C2C(=O)CCCC2=O)c([N+](=O)[O-])c1`, the call was inactive. Still for that read-out and setting: the entry for `CCNC(=O)NC(=O)C(C#N)=NOC` is “inactive”.

These data come from PubChem BioAssay (EPA / NIEHS).
